Bioassay records as filed in PubChem BioAssay.
The list is not random: actives were taken first. Their share in the collection is about 4.3%.
SW480 rerep: induces DNA re-replication in SW480 colon adenocarcinoma cells. AID 624297. Potency, µM (doses to about 46.1 µM), for inactives: at the top dose re-replication activation, actives largely listed as activators. actives 1.8% (n = 340,000). SW480 DNA re-replication, Hoechst DNA content imaging, 48 h; further: potency means the concentration at half of the fitted maximal effect; % of control where 0% means no effect; nearly all actives have a fitted effect of over 55% in size
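Quantitative HTS format with DMSO vehicle controls; 48 hr drug incubation at 37 C, then 40 min Hoechst staining and scanning imager measurement at 405 nm excitation.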
MCF10A rerep: DNA re-replication induction in MCF 10a cells; Potency, µM (doses to about 46.1 µM), for the others: at the top dose activity, positive = re-replication, actives largely listed as activators; AID 624296; MCF 10A DNA re-replication, Hoechst nuclear intensity, 48 h; actives 2.9% (n = 350,000); further: potency means the concentration at half of the fitted maximal effect; % of control where 0% means no effect; nearly all actives have a fitted effect of over 50% in size
Giardia kill: Giardia lamblia killing | Giardia lamblia trophozoite viability | activity change, % at 7.66 µM, hits read low | actives 0.15% (n = 340,000); in the data active means activity change below about -80%; inconclusive means between about -30% and that limit;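 further: parasites exposed to compound for two days anaerobically before the ATP read; on the % scale 0 is the no-effect control and ±100 the full control effect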
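Each well holds 100 Giardia trophozoites and compound. After two days (48 hrs) at 37 deg C in anaerobic conditions, ATP is quantified by luminescence.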
uPA surface inh: blocks generation of uPA at the cell surface | actives 0.31% (n = 330,000) | Potency, µM (highest dose often 38.3 µM), for inactives: top-dose activity change, negative = inhibition, most hits filed as inhibitors | cell surface uPA generation assay, qHTS; active means well fitted inhibition curve with a large enough effect; inconclusive means small, poorly fitted or top-dose-only effect; inactive means no such curve, though single readings can be large or run the other way; tested in mouse RAW 264.7 cells; further: potency means the concentration at half of the fitted maximal effect; on the % scale 0 is the no-effect control and ±100 the full control effect; nearly all actives have a fitted effect of over 55% in size
The depositor's hits bear a star; ? = inconclusive; · = not tested or not shown; [ ] = remark or other dose. Unless noted, the call rests on the fitted dose curve; in most records, active means well fitted activation curve with a large enough effect; inconclusive means small, poorly fitted or top-dose-only effect; inactive means no such curve, though single readings can be large or run the other way.

SMILES	SW480 rerep	MCF10A rerep	Giardia kill	uPA surface inh
O=C(NCCOc1ccccc1)c1cc([N+](=O)[O-])ccc1N1CCOCC1	2.9µM*	10µM*	7	-5%
Nc1ccccc1C#Cc1ccc([N+](=O)[O-])cc1	?	?	-6	-6%
Cc1ccnc(NC(=S)N2CCN(c3cccc(C(F)(F)F)c3)CC2)c1	28%	?	-15	-2%
C=C1CCC(O)C/C1=C/C=C1\CCC[C@]2(C)[C@@H]([C@H](C)/C=C/[C@H](C)C(C)C)CC[C@@H]12 (some centres not stated)	8%	?	·	·
CCc1nnc(N/N=C/c2cccs2)n1N	23µM*	?	21	-12%
Cc1ccc(OC(=O)c2cccc(C(=O)Oc3ccc(C)cc3)n2)cc1	0%	1%	-1	3%
O=C(O)c1ccccc1C(=O)c1ccc(-c2ccccc2)cc1	-4%	-6%	-3	-4%
c1ccc2c(N3CCCCC3)nc(N3CCCCC3)nc2c1	-6%	-4%	-11	5%
CN(C)/C=C1\C(=O)ON=C1c1ccccc1	2%	0%	6	1%
CCOc1cc(C2NC(=O)CCC2[N+](=O)[O-])cc(Br)c1OCC (configuration not stated)	-1%	-3%	-12	1%
O=C(Cn1cc([N+](=O)[O-])cn1)Nc1nc2ccccc2s1	?	21µM*	-22	-4%
CCOC(=O)C(NC(=O)c1ccc(F)cc1)(Nc1sc2c(c1C(N)=O)CCC2)C(F)(F)F (configuration not stated)	-4%	-2%	?	-10%
CCCOc1ccc(CCc2n[nH]c(=S)n2Cc2ccccc2)cc1	2%	21µM*	-6	2%
O=C1c2ccccc2C(=O)N1c1ccc(O)cc1	·	·	2	·
Cc1cccc(N2CCN(C(=O)CCCCCn3c(=S)[nH]c4ccc(N5CCOCC5)cc4c3=O)CC2)c1C	-14%	?	9	13%
Cc1ccc(S(=O)(=O)CC(=O)Nc2ncc([N+](=O)[O-])s2)cc1	-2%	-1%	-84*	-1%
O=P(O)(CCc1ccncc1)CN1CCCCC1	?	5.8µM*	3	2%
Clc1ccccc1OCc1nnc(-c2ccccc2Br)o1	-1%	-3%	2	0%
COc1ccccc1OCCCCn1c(C(C)O)nc2ccccc21 (configuration not stated)	-18%	1%	-1	0%
CCN(CC)c1ccc(/C=N/NC(=O)c2cc(C)nc3ccccc23)cc1	3%[9.22 µM]	?	-23	-10%
Cc1cc(NC(=O)CSc2nc(-c3ccco3)cc(C(F)(F)F)n2)n(-c2ccccc2)n1	?	10µM*	-16	-11%
COc1ccc(/C=N/Nc2nc3ccccc3s2)cc1O	-4%	15%	-3	·
COc1ccc(OCc2cc(C(=O)NCCc3ccccc3)no2)c(Cl)c1	21µM*	18µM*	-1	?
N=c1c(C(=O)NC2CCCC2)cc2c(=O)n3ccccc3nc2n1CC1CCCO1 (configuration not stated)	?	?	23	0%
CC(=O)Nc1ccccc1NC(=O)C/C(C)=N/NC(=O)C(=O)N1CCCCC1	2%	-5%	-21	3%
SMILES	SW480 rerep	MCF10A rerep	Giardia kill	uPA surface inh
C=CCN1C(=O)/C(=C/c2ccc(O)c(OC)c2)S/C1=N/c1nccs1	?	18µM*	5	-5%
C=CCNC(=O)c1c(N)n(-c2ccc3c(c2)OCO3)c2nc3ccccc3nc12	-1%	1%	-6	-9%
O=C(O)c1ccccc1N/N=C/C1=C(N2CCOCC2)C(=C\c2ccccc2)/CC1	?	?	20	-1%
CC(=O)Nc1cccc(OCc2ccc(S(=O)(=O)Cc3ccccc3)cc2)c1	-38%	5%	-14	2%
O=C(NCC[C@@H]1C[C@@H]2C=C[C@H]1C2)c1cc(COc2ccc(F)cc2F)on1	27%	10%	-9	10%
FC(F)(F)c1cc(CCN2CCNC[C@@H]2CC2CCCCC2)cc(C(F)(F)F)c1	24%	18µM*	39	-18%
COCCCNC(=O)/C(C#N)=C/c1c(N2CCN(C)CC2)nc2ccccn2c1=O	?	21µM*	5	8%
C=CCCC(=O)Nc1ccc(Br)cn1	16µM*	9.2µM*	5	-6%
COc1ccc(-c2cn(-c3ccc(OC)cc3)c3[n+]2-c2ccccc2CC3)cc1	-3%	0%	19	-12%
OC(COc1ccc(OCc2ccccc2)cc1)CN1CCOCC1 (configuration not stated)	?	9.2µM*	-15	1%
CCN(C[C@H]1N[C@@](CC)(C(=O)OC)[C@H]2C(=O)N(Cc3ccccc3)C(=O)[C@@H]12)C(=O)c1ccc(C(C)(C)C)cc1	-8%[9.22 µM]	?	-8	-7%
CN1CCN(Cc2c(O)ccc3cc(-c4ccccn4)c(=O)oc23)CC1	9.2µM*	23µM*	18	0%
CC1CCc2c(sc3[nH]c(=S)n(C)c(=O)c23)C1 (configuration not stated)	10µM*	21%	10	4%
O=c1cc(-c2ccccc2Cl)oc2c([N+](=O)[O-])c(O)cc(O)c12	-3%	0.82µM*	-11	-1%
COc1cc2c(cc1O)CCN[C@@]21CS[C@H]2c3c(OC(C)=O)c(C)c4c(c3C(COC1=O)N1C2C2c3c(cc(C)c(OC)c3O)CC([C@@H]1O)N2C)OCO4 (some centres not stated)	-5%	-23%	·	·
CC(=O)C1=C(O)C(=O)N(c2ccccn2)C1c1ccccc1[N+](=O)[O-] (configuration not stated)	21µM*	?	6	-1%
COc1ccc(S(=O)(=O)N(C)CC(=O)NCc2cccnc2)cc1OC	-5%	23µM*	17	-6%
COc1ccc2[nH]c(C(=O)N/N=C/c3ccccc3OC)cc2c1	?	27%	-1	?
CCC(=O)Nc1cccc(C2=NN(c3ccccc3)C(c3ccc(OC)cc3)C2)c1 (configuration not stated)	18µM*	?	-20	?
CC(C)[C@H](NC(=O)c1ccccc1F)C(=O)NC1CCCCCCC1	-3%	18µM*	10	-3%
CCSc1nc2c(c(=O)n1CC)SC(C)C2 (configuration not stated)	23%	?	-1	-11%
S=C(NCCc1ccccc1)N1CCN(C23CC4CC(CC(C4)C2)C3)CC1	?	5.8µM*	1	0%
COc1cccc(NC(=S)/C(=C(\[O-])c2ccc([N+](=O)[O-])cc2)[n+]2ccccc2)c1	11%	12%	10	0%
CCN(CC)c1ccc(/C=N/NC(=O)c2ccco2)cc1	5.8µM*	4.1µM*	-21	-5%
CN(C)CCn1c2c(c(SCC(=O)Nc3cccc4ccccc34)nc1=O)CCCC2	0.58µM*	17%	11	-12%
CCOC(=O)c1sc2nc(C)c3c(c2c1N)CC(C)(C)OC3	-3%	22%	-13	-4%
